Source: PubChem BioAssay (NMMLSC)
GSH bead fluor: GSH bead compound fluorescence profile | AID 1776 | fluorescence (KMESF) at 10 µM | GSH beads flow cytometry, compound fluorescence 488/530 nm; active compounds read high | hit rate 0.25% among 190,000; in the data active = fluorescence above about 89;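 also: glutathione beads carrying GST-tagged Bcl family fusion proteins plus one bare bead set; values are compound well signal with DMSO vehicle wells as background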
RGS8-Gao: human RGS8-Galphao interaction regulation. P09471. multiplexed bead flow cytometry, RGS8-Galphao binding; actives lie on both sides. hit rate 0.34% among 220,000. AID 1423. response (percent of control binding), % at 10 µM; in the data active = response below about 60% or above about 140%; inactive = in between;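 also: Galphao activated as the GDP aluminium fluoride complex binding bead-coupled RGS8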
RGS4-Gao reg: modulates binding of RGS4 to human Galphao | P09471 | Multiplexed bead flow cytometry; actives lie on both sides | binding response (% of control), % at 10 µM | hit rate 0.33% among 220,000 | AID 1415; in the data active = binding response below about 49% or above about 150%; inactive = in between;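 also: fluorescent Galphao activated with aluminum fluoride binding bead-coupled RGS4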
RGS7-Gao: modulates binding of RGS7 to human Galphao. P09471. Multiplexed bead flow cytometry; actives lie on both sides. binding response (% of control), % at 10 µM. hit rate 0.35% among 220,000; in the data active = binding response below about 49% or above about 150%; inconclusive = no clear call, values can overlap the other calls; inactive = in between;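 also: fluorescent Galphao held in activated GDP-AlF4 state binding bead-coupled RGS7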
RGS16-Gao: regulators of human RGS16-Galphao interaction. bead-based flow cytometry RGS16-Galphao binding, fluorescence; actives lie on both sides. hit rate 0.38% among 220,000. binding response (% of control), % at 10 µM;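 also: Galphao activated by GDP with aluminum fluoride before binding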
Avidin fluor: avidin bead compound fluorescence profile. Avidin beads, compound fluorescence 488/530 nm, flow cytometry; active compounds read high. fluorescence (KMESF) at 10 µM. hit rate 0.38% among 220,000. AID 1775; in the data active = fluorescence above about 47
RGS-Gao: RGS4-Galphao interaction regulator (human); shares compounds with RGS16-Gao; multiplexed bead flow cytometry, RGS–Galpha-o binding; RGS4–Galpha-o binding response, % at 10 µM; hit rate 99% among 1,600;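 also: fluorescently labeled Galpha-o bound to GDP with aluminium fluoride binding biotinylated RGS beads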
Biotin-avidin: counter-screen: compounds disrupting biotin binding to avidin beads. shares compounds with RGS16-Gao. 1,700 tested, under 10 active. streptavidin beads, fluorescein-biotin binding, flow cytometry. AID 1783. inhibition, % at 10 µM;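 active = inhibition above 50%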;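 also: median green fluorescence of gated singlet beads compared with DMSO control wells; 0% = DMSO wells and 100% = complete loss of bead fluorescence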
RGS8-Gao confirm: RGS8-Galphao interaction regulation, single point confirmation. shares compounds with RGS16-Gao. hit rate 3% among 1,700. bead-based flow cytometry RGS8-Galphao binding, fluorescence; actives lie on both sides. binding response (% of control), % at 10 µM; in the data active = binding response below about 72% or above about 130%; inactive = in between;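 also: Galphao activated as GDP AlF4 complex before binding bead RGS8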
RGS7-Gao single: RGS7-Galphao interaction regulation, single point confirmation | shares compounds with RGS16-Gao | bead-based flow cytometry RGS7-Galphao binding; actives lie on both sides | response (percent of control binding), % at 10 µM | hit rate 7.8% among 1,700 | AID 1837; in the data active = response below about 75% or above about 130%; inactive = in between;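 also: fluorescent Galphao activated with GDP and aluminum fluoride binding bead-coupled RGS7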
RGS16-Gao conf: confirmation of regulators of human RGS16-Galphao interaction; response (% of control binding), % at 10 µM; hit rate 4% among 1,700; bead-based flow cytometry, RGS16-Galphao binding; actives lie on both sides; shares compounds with RGS16-Gao; AID 1838; in the data active = response below about 74% or above about 130%; inactive = in between;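 also: Galphao activated as the GDP aluminium fluoride complex binding bead-coupled RGS16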
RGS4-Gao confirm: RGS4-Galphao interaction regulation, single point confirmation; shares compounds with RGS16-Gao; RGS4-Galphao binding, multiplexed bead flow cytometry; actives lie on both sides; binding response (% of control), % at 10 µM; hit rate 4% among 1,700; AID 1840; in the data active = binding response below about 74% or above about 130%; inactive = in between
RGS19-Gao conf: RGS19-Galphao interaction regulation, single point confirmation. shares compounds with RGS16-Gao. bead-based flow cytometry RGS19-Galphao binding; actives lie on both sides. response (percent of control binding), % at 10 µM. hit rate 5% among 1,700. AID 1841; in the data active = response below about 50% or above about 160%; inactive = in between;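 also: 100% = no compound control and 0% = blank background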
Numbers without * were called inactive; [ ] = dose if it differs, or a comment. In the library only some 1.2% were active in any assay of this set; here they are far more common. Unless noted, no rule for the calls is given here.

O=C(/C=C/c1ccc([N+](=O)[O-])cc1)NCCSc1ccccc1 was read as GSH bead fluor 38, RGS8-Gao 104, RGS4-Gao reg 106, RGS7-Gao 107, RGS16-Gao 94 and Avidin fluor 7.
Cc1nc2ccccc2cc1C(=O)Nc1ccccc1Cl was read as GSH bead fluor 14, RGS8-Gao 140, RGS4-Gao reg 148, RGS7-Gao 157*[activator], RGS16-Gao 150, Avidin fluor 12, RGS-Gao 148*, Biotin-avidin 0, RGS8-Gao confirm 101, RGS7-Gao single 104, RGS16-Gao conf 100, RGS4-Gao confirm 102 and RGS19-Gao conf 100.
C/C=C/C(=O)Nc1cccc(C2=NOC3(C2)C[C@H](C(N)=O)N(C(=O)c2ccccc2C(=O)c2ccccc2)C3)c1 (stereo partly specified) was read as RGS8-Gao 99, RGS4-Gao reg 98, RGS7-Gao inconclusive, RGS16-Gao 101 and Avidin fluor 8.
For COc1ccccc1N1CCN(C(=O)CSc2nc(N)cc(=O)[nH]2)CC1 the results were GSH bead fluor 12, RGS8-Gao 89, RGS4-Gao reg 88, RGS7-Gao 277*[activator], RGS16-Gao 113, Avidin fluor 201*, RGS-Gao 88*, Biotin-avidin 1, RGS8-Gao confirm 104, RGS7-Gao single 106, RGS16-Gao conf 106, RGS4-Gao confirm 105 and RGS19-Gao conf 129.
CC(C)(C)c1cc(C(=O)N/N=C/c2ccco2)n[nH]1 was read as GSH bead fluor 9, RGS8-Gao 136, RGS4-Gao reg 114, RGS7-Gao 115, RGS16-Gao 279*[activator], Avidin fluor 17, RGS-Gao 114*, Biotin-avidin 0, RGS8-Gao confirm 95, RGS7-Gao single 91, RGS16-Gao conf 94, RGS4-Gao confirm 94 and RGS19-Gao conf 87.
Screening Cc1ccc(S(=O)(=O)NCCc2nnc3ccc(SCC(=O)Nc4nc5ccccc5s4)nn23)cc1 returned GSH bead fluor 8, RGS8-Gao 114, RGS4-Gao reg 105, RGS7-Gao 109, RGS16-Gao 177*[activator], Avidin fluor 3, RGS-Gao 105*, Biotin-avidin 0, RGS8-Gao confirm 95, RGS7-Gao single 91, RGS16-Gao conf 93, RGS4-Gao confirm 92 and RGS19-Gao conf 82.
For CCOC(=O)N1CCN(C(=O)/C(=C/c2cccs2)NC(=O)c2cccs2)CC1 the results were GSH bead fluor 12, RGS8-Gao 101, RGS4-Gao reg 99, RGS7-Gao 98, RGS16-Gao 103 and Avidin fluor 15.
COC(=O)c1sccc1NC(=O)c1c(C)noc1C was read as GSH bead fluor 10, RGS8-Gao 96, RGS4-Gao reg 97, RGS7-Gao 97, RGS16-Gao 92 and Avidin fluor 33.
